# Among all 370,000 compounds or so, about 2,300 (0.62%) were called active.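 The calls were made as follows: active = inhibition above a per-campaign cutoff equal to the mean of compounds falling between control-based bounds plus 3 SD (cut at about 20% in these data); inactive = the rest.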 The sample as a whole holds a higher share of actives than the screen did.
# Molecular target: Disintegrin and metalloproteinase domain-containing protein 10 (Homo sapiens) (UniProt O14672)
# Assay: human ADAM10 inhibitors, primary screen, biochemical, QFRET, HTS (AID 720582);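 also: 0% = DMSO wells while the 100% control is not disclosed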
# Settings: recombinant ADAM10, EDANS/DABCYL FRET peptide cleavage, 3 h; at 7 µM; active compounds read high
# Sequence of Disintegrin and metalloproteinase domain-containing protein 10 (Homo sapiens) (O14672 214-748 limits assumed): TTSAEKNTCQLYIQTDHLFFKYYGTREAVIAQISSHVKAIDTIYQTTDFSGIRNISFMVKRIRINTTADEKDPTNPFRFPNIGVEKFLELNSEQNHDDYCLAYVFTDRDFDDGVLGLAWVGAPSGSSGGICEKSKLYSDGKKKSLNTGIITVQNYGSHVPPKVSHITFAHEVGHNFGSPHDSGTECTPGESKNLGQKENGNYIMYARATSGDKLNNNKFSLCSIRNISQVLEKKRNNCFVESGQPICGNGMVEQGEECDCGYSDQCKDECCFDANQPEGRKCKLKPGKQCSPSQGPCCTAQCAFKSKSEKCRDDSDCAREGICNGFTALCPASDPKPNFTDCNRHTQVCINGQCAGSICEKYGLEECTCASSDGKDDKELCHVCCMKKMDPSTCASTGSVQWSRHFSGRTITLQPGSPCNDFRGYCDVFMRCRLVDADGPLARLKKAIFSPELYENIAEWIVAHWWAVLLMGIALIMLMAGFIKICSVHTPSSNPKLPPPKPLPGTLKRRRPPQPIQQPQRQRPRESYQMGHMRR
row,Compound,inhibition
1,COc1cc(SC)ccc1C(=O)Nc1nc(C)cs1,-7.24% (inactive)
2,O=C(CNCc1ccc(F)cc1)Nc1ccccc1-c1ccccc1,4.85% (inactive)
3,C=CCOC/C=C/C#CCN(CC=C)Cc1ccc(OC)cc1OC,-0.01% (inactive)
4,CCCC(O)(CCC)C(=O)NN(C(=O)CCl)c1cccc(C)c1,-8.56% (inactive)
5,C=C(C)COc1ccc(-c2n[nH]c(C)c2-c2ccccc2)c(O)c1,23.7% (active)
6,CC(C)CNc1cccc2c1S(=O)(=O)N(Cc1cn(Cc3ccc(Cl)cc3)nn1)Cc1ccccc1O2,-29.6% (inactive)
7,COc1cccc(CC2(CO)CCCN(Cc3ccc(OC(F)F)cc3)C2)c1 (centres undefined),19.9% (active)
8,C[C@@H]1COc2cccc(N3CCCC3)c2S(=O)(=O)N1C,-13.8% (inactive)
9,O=C(CSc1nnc(-c2ccccn2)n1-c1ccc(Cl)cc1)Nc1ccccc1-c1ccccc1,1.01% (inactive)
10,CC(C)(C)OC(=O)NCCCCCNC(=O)c1[nH]cnc1C(=O)Nc1nccs1,-0.11% (inactive)
11,Cc1cc(NS(=O)(=O)c2ccc(NC(=O)CSc3nnc(-c4ccc(C(C)(C)C)cc4)n3Cc3ccco3)cc2)nc(C)n1,5.55% (inactive)
12,N#Cc1cccc(C(=O)NCC2CCN(C(=O)C(=O)c3cc4ccccc4o3)CC2)c1,1.47% (inactive)
13,C=C(C)C1CC23C(=O)C4(C(=O)c5ccccc5)C[C@@]5(C)CCC(CC2C1(C)C)(C4=O)C35OC (some centres undefined),-9.26% (inactive)
14,CCCCCN1CCCCC(NC(=O)C(C)CCC)C1=O (centres undefined),-6.07% (inactive)
15,Cc1cc(C)cc(NC(=S)NCCc2c[nH]c3ccccc23)c1,28.5% (active)
16,O=C(Nc1cccc(S(=O)(=O)Nc2ccc(Cl)cc2)c1)c1ccc2c(c1)OCCO2,20.5% (active)
17,O=C(CSc1nc2c(c(=O)[nH]1)CCCC2)N1CCCCC1,3.78% (inactive)
18,Cc1[nH]c2ccccc2c1C(=O)CN1CC(C)CC(C)C1 (centres undefined),-6.1% (inactive)
19,CCCCN1CCN(C(=O)c2ccc3c(c2)NC(=O)C(C)(C)O3)CC1,2.07% (inactive)
20,CN1C[C@]2(C=C3CCCCC3n3c(=O)n(-c4ccccc4)c(=O)n32)N=C1NC(=O)c1ccccc1 (some centres undefined),5.49% (inactive)
21,Cc1[nH]nc(-c2ccc(OCc3cnn(-c4ccccc4)c3)cc2O)c1Oc1ccc(Cl)cc1,-10.7% (inactive)

row,Compound,inhibition
1,COc1cc(/C=N/O)cc(Br)c1OS(=O)(=O)c1ccc(C)cc1,21.9% (active)
2,CC1=C(C(=O)N2CCOCC2)CC(CC(=O)NCc2cccs2)C(=O)N1CCCN1CCCC1=O (centres undefined),-13.7% (inactive)
3,CC(CCN1CCC(C(O)(c2ccccc2)c2ccccc2)CC1)Oc1ccc(Cl)cc1 (centres undefined),6% (inactive)
4,NS(=O)(=O)c1ccc(NC(=O)COC(=O)C2(c3ccc(F)cc3)CCCC2)cc1,13% (inactive)
5,CC(C)N1CCCCC(NC(=O)C(C)(C)C)C1=O (centres undefined),-0.89% (inactive)
6,CCN(c1ccc(NC(=O)COC(=O)CCc2nc3ccccc3n2-c2ccccc2)cc1)C(C)C,15.2% (inactive)
7,O=C(O)c1cc(S(=O)(=O)N(Cc2ccccc2)c2ccccc2)ccc1Cl,2.05% (inactive)
8,COc1ccc(C(=O)NNc2cc(C)nc(NNC(=O)c3ccc(OC)cc3)n2)cc1,-1.03% (inactive)
9,Cc1ccc(-n2c(SCC(=O)Nc3ccc(S(=O)(=O)Nc4nccs4)cc3)nnc2-c2ccncc2)cc1,-1.24% (inactive)
10,Cc1ccccc1CN1CCCCC(NC(=O)c2cccc(C#N)c2)C1=O (centres undefined),-1.06% (inactive)
11,O=C(NN1C(=O)C2C3C=CC(C4CC34)C2C1=O)c1ccc(Cl)cc1 (centres undefined),-2.31% (inactive)
12,CC(=O)Nc1ccc(NC(=O)CSCc2cnn(-c3ccccc3)c2-n2cccc2)cc1,-1.8% (inactive)
13,Fc1ccc2nc(COCc3nc4ccc(F)cc4[nH]3)[nH]c2c1,2.8% (inactive)
14,CSCCC1NC2(C(=O)Nc3ccc(Cl)cc32)[C@@H]2C(=O)N(C3CCCC3)C(=O)[C@H]12 (some centres undefined),11.7% (inactive)
15,Cc1cccc(N2C(=O)N3[C@H](c4ccc(F)cc4)[C@@H]4C(=O)N(C5CCCCC5)C(=O)[C@@H]4[C@]3(Cc3ccccc3)C2=O)c1,5.39% (inactive)
16,O=C1[C@H]2[C@@H](c3ccc(C(F)(F)F)cc3)N[C@]3(CCCN(Cc4ccc(Cl)cc4)C3=O)[C@H]2C(=O)N1Cc1ccccc1,17.5% (inactive)
17,CC(C)(C)OC(=O)CNC(=O)c1[nH]cnc1C(=O)N[C@@H](Cc1ccccc1)C(=O)OCc1ccccc1,27% (active)
18,COC(=O)[C@]12C[C@H](CC(=O)NCc3ccccc3)C(=O)N(CCc3ccc(OC)c(OC)c3)C1=C[C@H](C(C)(C)C)O[C@@H]2C,10.1% (inactive)
19,CN(C)c1ccc(NC(=O)NC2CCCCN(Cc3ccc(Cl)cc3)C2=O)cc1 (centres undefined),8.78% (inactive)
20,CCCCOCCCNC(=O)C[C@H]1C[C@@]2(C(=O)OC)C(=C[C@H](COCc3ccccc3)O[C@@H]2C)N(Cc2cccc3ccccc23)C1=O,11.9% (inactive)
21,COc1cccc(CNC(=O)CNS(=O)(=O)c2ccc3nc(C)sc3c2)c1OC,4.07% (inactive)

row,Compound,inhibition
1,O=C(NCc1cccs1)C1CCN(S(=O)(=O)c2ccccc2[N+](=O)[O-])CC1,7.43% (inactive)
2,Cc1cccc(C(=O)Nc2c(-c3ccc(F)cc3)nc3ncccn23)c1,-329% (inactive)
3,Cc1cc(C)nc(NC(=S)N2CCN(c3ccc(C(F)(F)F)cn3)CC2)c1,-0.75% (inactive)
4,COc1ccc(NS(=O)(=O)c2ccc(C)c(C(=O)NNC(=O)c3csc(N4CCOCC4)n3)c2)cc1,26% (active)
5,O=C1[C@H]2[C@@H](c3ccc(F)cc3)N3C(=O)N(c4ccc(C(F)(F)F)cc4)C(=O)[C@@]3(Cc3ccccc3)[C@H]2C(=O)N1C1CCCCC1,22.2% (active)
6,C=CCC[C@@H](Cc1ccc(F)cc1)C(=O)OC[C@@H](C)NC(=O)[C@H](CC=C)CC(=O)N(CCO)Cc1ccccc1,8.58% (inactive)
7,COc1ccc(Cl)cc1NC(=O)CN(C)C(=O)c1ccc2n[nH]nc2c1,-4.74% (inactive)
8,CCOc1ccc(Br)cc1S(=O)(=O)Nc1ccc(S(=O)(=O)Nc2cc(C)on2)cc1,-5.64% (inactive)
9,Cc1ccc(-n2c(SCC(=O)Nc3cccc4ccccc34)nnc2-c2ccccn2)cc1,-6.55% (inactive)
10,S=c1[nH]cc(-c2ccc(Cl)cc2)n1-c1ccccc1,22.5% (active)
11,COC(=O)C1CN(CCc2ccccc2)CCS(=O)(=O)N1Cc1cccc(Cl)c1 (centres undefined),2.53% (inactive)
12,COc1cccc(/C=C2\CC3(OC(C)=O)CCCN2C3)c1 (centres undefined),3.53% (inactive)
13,CCOc1ccccc1NC(=O)c1cc(S(=O)(=O)N2CCC3(CC2)OCCO3)ccc1F,-1.65% (inactive)
14,COc1ccc(-c2cc(C(=O)N3CCN(Cc4ccc5c(c4)OCO5)CC3)on2)cc1OC,-0.99% (inactive)
15,COc1ccc(C(=O)NNC(=S)NC(=O)c2ccccc2)cc1,24% (active)
16,Cc1ccc(N(NC(=O)C(C)(C)O)C(=O)c2ccccc2)cc1C,87.5% (active)
17,COC(=O)c1cccc(Cn2ccc3ccc(-c4ccc5ccn(C(=O)c6ccccc6C)c5c4)cc32)c1,-41.7% (inactive)
18,COc1cc(COCC(O)CN2CCN(Cc3ccc4c(c3)OCO4)CC2)cc(OC)c1OC (centres undefined),-2.3% (inactive)
19,CCOC(=O)C1CCN(C(=O)C(C)(C)NC(=O)Nc2ccccc2Cl)CC1,-4.18% (inactive)
20,C[C@@]12C(=O)N(c3cccc(Br)c3)C(=O)N1[C@H](c1ccc(Cl)cc1)[C@@H]1C(=O)N(C3CCCCC3)C(=O)[C@@H]12,31.7% (active)
21,O=C(OCc1ccc(-c2ccccc2)cc1)c1cccc(O)c1,23.1% (active)

row,Compound,inhibition
1,CC(C)Oc1cc(F)ccc1-c1cc(C(=O)Nc2ccc(F)cc2)[nH]n1,5.58% (inactive)
2,Cc1ccc(NC(=O)c2cc(C)nn2-c2ccccc2)c(C)c1,1.23% (inactive)
3,O=C(NCc1ccccc1)c1onc(CSc2ccncc2)c1C(=O)NCc1ccccc1,6.67% (inactive)
4,O=C(CSc1nc2ccccc2s1)N=Nc1c(O)[nH]c2ccccc12,7.8% (inactive)
5,CN(CCc1ccccc1)C(=O)Cn1nc(-c2ccccc2)ccc1=O,-9.95% (inactive)
6,Cc1cc(O)ccc1-c1cc(C(=O)NCc2cc(C(F)(F)F)cc(C(F)(F)F)c2)[nH]n1,20.5% (active)
7,O=C1[C@H]2[C@@H](c3ccc(C(F)(F)F)cc3)N[C@]3(CCCN(Cc4ccc(Br)cc4)C3=O)[C@H]2C(=O)N1Cc1ccccc1,36.9% (active)
8,COC(=O)C1=C(C)N(C)C(C)=C(C(=O)OC)C1c1cccc(Br)c1,1.25% (inactive)
9,COc1cccc(CNC(=O)CCC2CCCN(Cc3ccc(OC(F)F)cc3)C2)c1 (centres undefined),-2.49% (inactive)
10,Cc1cc(C)cc(OCC(=O)O/N=C(\N)Cc2ccc([N+](=O)[O-])cc2)c1,6.24% (inactive)
11,CCN1C(=O)[C@H]2[C@@H](c3ccc(C)cc3)N3C(=O)N(c4cccc(Br)c4)C(=O)[C@@]3(CC)[C@H]2C1=O,4.57% (inactive)
12,CCn1c(CNc2ccc(OC)cc2)nnc1SCC(=O)c1ccc(OC)cc1,-4.28% (inactive)
13,O=C(CSc1nc2ccccc2o1)N/N=C/c1ccccc1C(=O)O,5.59% (inactive)
14,Cc1ccc(C2CCN(C(=S)Nc3cccc(Cl)c3)C2)cc1 (centres undefined),8.61% (inactive)
15,O=S(=O)(c1ccccc1)N(Cc1cccc(F)c1)c1ccccc1,22.7% (active)
16,COC(CNC(=O)[C@H](Cc1ccccc1)NC1(C(=O)NC2CCCCC2)CCCCC1)OC,4.93% (inactive)
17,Cc1cc(C(=O)NN=C/C=C/c2ccco2)n[nH]1,-13.7% (inactive)
18,Cc1nc(CNc2ncnc3ccc(-c4ccc5c(c4)OCO5)cc23)cs1,-136% (inactive)
19,O=Cc1cn(CCOc2ccc(F)cc2)c2ccccc12,20.7% (active)
20,CC12C(=O)N(c3ccccc3)C(=O)C1C(c1ccccc1)N1CCCN12 (centres undefined),-2% (inactive)
21,Cc1cc(C)cc(NC(=O)CSCc2cnn(-c3ccccc3)c2-n2cccc2)c1,20.7% (active)
